High-throughput results deposited in PubChem by Broad Institute.
ID4 SMM: binds human ID4 protein on microarray; P47928; small molecule microarray, Flag-ID4 binding, fluorescence F/B; AID 624137; calls only; hit rate 1.2% among 31,000; call rule not given here;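 also: a binder raises fluorescence above local background on the spot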
p53 PUMA act: restores mutant p53 pathway signaling in SW480 cells | SW480 PUMA-promoter luciferase, p53 mutant reactivation | activation, % at 9.98 µM | hit rate 1.5% among 28,000; in the data active = activation above about 52%
STK33 inh: inhibitors of human STK33 kinase; ADP-Glo luminescence, MBP substrate; inhibition, % at 12.5 µM; hit rate 0.44% among 27,000; in the data active = inhibition above about 20%
Target sequence (Q9BYT3 whole entry, looked up): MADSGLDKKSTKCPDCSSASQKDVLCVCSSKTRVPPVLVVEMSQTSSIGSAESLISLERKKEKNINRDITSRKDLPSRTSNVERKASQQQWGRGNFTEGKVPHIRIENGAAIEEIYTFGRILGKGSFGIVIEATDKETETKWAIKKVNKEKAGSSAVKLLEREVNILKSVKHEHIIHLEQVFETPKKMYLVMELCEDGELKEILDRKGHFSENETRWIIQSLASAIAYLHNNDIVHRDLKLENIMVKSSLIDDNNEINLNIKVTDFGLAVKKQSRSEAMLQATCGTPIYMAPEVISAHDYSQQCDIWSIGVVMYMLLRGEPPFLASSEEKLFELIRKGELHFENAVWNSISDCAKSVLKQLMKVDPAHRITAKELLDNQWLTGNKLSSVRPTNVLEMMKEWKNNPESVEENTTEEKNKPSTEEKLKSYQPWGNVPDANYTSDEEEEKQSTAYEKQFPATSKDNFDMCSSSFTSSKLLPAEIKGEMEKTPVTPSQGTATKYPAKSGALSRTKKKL
An asterisk follows results filed as active. In the library only some 2% were active in any assay of this set; here they are far more common.

What do the screens show for `FC(F)(F)Oc1ccc(Nc2n[nH]c(=S)s2)cc1`?
ID4 SMM: inactive; p53 PUMA act: 75.2*

How did Cn1c(=O)c2c(nc(NCC(O)c3ccccc3)n2Cc2ccc(F)cc2)n(C)c1=O (centres undefined) do in these assays?
ID4 SMM: inactive; p53 PUMA act: -27.6; STK33 inh: 1.4

How did CC(CC(O)C1OC1(C)C)[C@@H]1CCC2(C)C3=CCC4C(C)(C)C(=O)CCC4(C)C3CC[C@@]12C (some centres undefined) do in these assays?
STK33 inh: 3.1

How did C[C@H]1CN([C@@H](C)CO)C(=O)c2cc(C3=CCCCC3)cnc2O[C@H]1CN(C)C(=O)Cc1ccncc1 do in these assays?
p53 PUMA act: 11.3

How did COc1cccc(NC(=O)CC2C(=O)NC3CCCCC3N2C(=O)c2ccccc2)c1 (centres undefined) do in these assays?
ID4 SMM: active; p53 PUMA act: 9.5; STK33 inh: -1.9

Results for O=C(COc1ccc(Cl)cc1CO)Nc1ccc(F)cc1 ?
ID4 SMM: inactive; p53 PUMA act: 69.3*; STK33 inh: -0.1

What do the screens show for `Cc1ccc2nc(-c3ccc(NC(=O)CN4C(=O)c5ccccc5C4=O)cc3)sc2c1`?
ID4 SMM: inactive; p53 PUMA act: 19.0; STK33 inh: 0.9

What do the screens show for `C[C@@H]1CN([C@@H](C)CO)C(=O)c2cc(-c3ccncc3)cnc2O[C@H]1CN(C)Cc1ccc(Oc2ccccc2)cc1`?
ID4 SMM: active; p53 PUMA act: -17.6

Results for COc1cccc2cc(C(=O)C3C(=O)C(=O)N(CCN4CCOCC4)C3c3cccc(Cl)c3)oc12 (centres undefined) ?
ID4 SMM: inactive; p53 PUMA act: -8.0; STK33 inh: -4.9

Results for O=C(CSc1ncn(-c2ccccc2)n1)Nc1ccc(F)c(Cl)c1 ?
ID4 SMM: inactive; p53 PUMA act: 7.5; STK33 inh: -3.7

What do the screens show for `Cc1nc([N+](=O)[O-])c(Sc2nc3ccccc3[nH]2)n1Cc1ccccc1`?
ID4 SMM: inactive; p53 PUMA act: 65.6*; STK33 inh: 2.5

How did c1ccc2c(c1)[nH]c1nc(SCCN3CCCCC3)nnc12 do in these assays?
ID4 SMM: inactive; p53 PUMA act: 9.2; STK33 inh: 1.5

Results for COc1cc(NC(=O)COc2cccc(C)c2)c(OC)cc1Cl ?
ID4 SMM: inactive; p53 PUMA act: 35.1; STK33 inh: -2.7

Results for COc1ccc(CN2C(=O)C(O)(CC(=O)c3ccc(Cl)s3)c3ccccc32)cc1OC (centres undefined) ?
ID4 SMM: inactive; p53 PUMA act: -6.9; STK33 inh: 0.8

How did Cc1cc(O)c(C=O)c2c1C(=O)Oc1c(C)c(O)c3c(c1O2)C(O)OC3=O (centres undefined) do in these assays?
STK33 inh: 58.8*

How did COc1ccc2c(c1)c(=O)oc1cc(OCC(=O)Nc3cc(C)cc(C)c3)ccc12 do in these assays?
ID4 SMM: inactive; p53 PUMA act: 10.6; STK33 inh: 1.8

What do the screens show for `COc1ccc(OCC(=O)Nc2cc(OC)ccc2NC(=O)c2ccco2)cc1`?
ID4 SMM: inactive; p53 PUMA act: -1.0; STK33 inh: -2.4

What do the screens show for `Cc1cc(Cl)cc(Cl)c1OCC(=O)Nc1ccccc1[N+](=O)[O-]`?
ID4 SMM: inactive; p53 PUMA act: 10.0; STK33 inh: 0.6

What do the screens show for `COc1ccc(-c2nc3ccccc3s2)cc1NC(=O)COc1ccc(C(C)C)cc1`?
ID4 SMM: inactive; p53 PUMA act: 48.4; STK33 inh: -4.8

How did C[C@@H]1CN([C@@H](C)CO)C(=O)c2cc(NS(C)(=O)=O)ccc2O[C@@H](C)CCCCO[C@@H]1CN(C)C(=O)Nc1ccccc1 do in these assays?
ID4 SMM: active; p53 PUMA act: 6.7

How did CC(Oc1ccc(C(C)(C)C)cc1)C(=O)Nc1ncn[nH]1 (centres undefined) do in these assays?
ID4 SMM: inactive; p53 PUMA act: -9.9; STK33 inh: 1.6

Results for COc1ccc(C(=O)CSc2nc3cc(C)c(C)cc3[nH]2)cc1 ?
ID4 SMM: inactive; p53 PUMA act: -7.5; STK33 inh: -8.5

How did O=C(COc1ccc(Cl)cc1Cl)Nc1cccc(-c2nnc(-c3ccccc3)o2)c1 do in these assays?
ID4 SMM: inactive; p53 PUMA act: 38.7; STK33 inh: 8.1

Results for C[C@@H]1CN([C@@H](C)CO)C(=O)CCCn2nncc2CO[C@H]1CN(C)C(=O)Nc1ccccc1F ?
ID4 SMM: active; p53 PUMA act: 6.6; STK33 inh: 3.8

How did COCC(=O)N(C)C[C@H]1Oc2cc(C#CC3CC3)ccc2S(=O)(=O)N([C@@H](C)CO)C[C@@H]1C do in these assays?
p53 PUMA act: -4.8

What do the screens show for `Cc1cc(OCC(=O)Nc2ccccc2CO)cc(C)c1Br`?
ID4 SMM: inactive; p53 PUMA act: 17.5; STK33 inh: 2.3

How did N#CCCCN1C(=O)C(O)(CC(=O)c2ccc(Br)s2)c2ccccc21 (centres undefined) do in these assays?
ID4 SMM: active; p53 PUMA act: -5.8; STK33 inh: -1.5

How did Cc1ccc2nc(-c3ccc(NC(=O)CS(=O)(=O)Cc4ccccc4)cc3)sc2c1 do in these assays?
ID4 SMM: inactive; p53 PUMA act: 75.3*; STK33 inh: 4.1

What do the screens show for `COc1ccc(NC(=O)O[C@H]2[C@H](OC(=O)Nc3ccccc3-c3ccccc3)[C@H](OC(=O)Nc3ccccc3-c3ccccc3)[C@@H](OC)O[C@@H]2CO)cc1`?
ID4 SMM: inactive

How did O=[N+]([O-])c1ccccc1-c1ccc(-c2nn3c(-c4ccccc4)nnc3s2)o1 do in these assays?
ID4 SMM: inactive; p53 PUMA act: 43.3; STK33 inh: 5.7

What do the screens show for `CC(C)(C)NS(=O)(=O)c1ccc(OCC(=O)N2CCOCC2)cc1`?
ID4 SMM: inactive; p53 PUMA act: 4.3; STK33 inh: -2.8

How did COc1ccc(OCC(=O)Nc2ccccc2OC(F)F)cc1 do in these assays?
ID4 SMM: inactive; p53 PUMA act: 64.7*; STK33 inh: -3.8

What do the screens show for `CCc1nc2sc(C)c(C)c2c(=O)n1N`?
STK33 inh: -0.2

What do the screens show for `COc1cc(=O)oc([C@@]2(C)O[C@H]2/C(C)=C\C(C)=C\[C@@]2(C)O[C@@H](C)[C@]3(C)OC23)c1C` (some centres undefined)?
STK33 inh: -0.8
